# Measured values from the supplement of paper PMC4466140.
# Legend:
# Test in all cases: SPOT peptide array binding signal intensity (averaged, normalized) (arbitrary units (background-subtracted, floor 0; scale differs between SH3 domains)); higher = stronger binding of the SH3 domain to the peptide
# AgAbp1 = molecular target: AgAbp1
# Summary of the method: (§1)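 GST-fused SH3 domains, from four yeast species, were produced in E. coli BL21(DE3) and captured on glutathione Sepharose. Membranes of cellulose carrying synthetic 15-mer peptides, in which cysteines had been replaced by serines, were exposed to each domain at 10 μg/ml overnight at 4°C in TBS-based blocking buffer. After anti-GST antibody, an HRP anti-mouse secondary and luminol, spots were imaged and quantified using Genespotter. Binding signal is normalized and background-subtracted spot intensity, averaged over replicates, in arbitrary units that differ between domains.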
# AgBbc1 = molecular target: AgBbc1
# Summary of the method: as §1
# AgBem1-D1 = molecular target: AgBem1-D1
# Summary of the method: as §1
# AgBzz1-D1 = molecular target: AgBzz1-D1
# Summary of the method: as §1
# AgBzz1-D2 = molecular target: AgBzz1-D2
# Summary of the method: as §1
# AgCyk3 = molecular target: AgCyk3
# Summary of the method: as §1
# AgFus1 = molecular target: AgFus1
# Summary of the method: as §1
# AgHof1 = molecular target: AgHof1
# Summary of the method: as §1
# AgHse1 = molecular target: AgHse1
# Summary of the method: as §1
# AgLsb1 = molecular target: AgLsb1
# Summary of the method: as §1
# AgLsb4 = molecular target: AgLsb4
# Summary of the method: as §1
# AgMyo5 = molecular target: AgMyo5
# Summary of the method: as §1
# AgNbp2 = molecular target: AgNbp2
# Summary of the method: as §1
# AgRvs167 = molecular target: AgRvs167
# Summary of the method: as §1
# AgSho1 = molecular target: AgSho1
# Summary of the method: as §1
# AgSla1-D1-D2 = molecular target: AgSla1-D1-D2
# Summary of the method: as §1
# AgSla1-D3 = molecular target: AgSla1-D3
# Summary of the method: as §1
# CaAbp1-D1 = molecular target: CaAbp1-D1
# Summary of the method: as §1
# CaAbp1-D2 = molecular target: CaAbp1-D2
# Summary of the method: as §1
# CaBbc1 = molecular target: CaBbc1
# Summary of the method: as §1
# CaBem1-D1 = molecular target: CaBem1-D1
# Summary of the method: as §1
# CaBzz1-D1 = molecular target: CaBzz1-D1
# Summary of the method: as §1
# CaBzz1-D2 = molecular target: CaBzz1-D2
# Summary of the method: as §1
# CaCyk3 = molecular target: CaCyk3
# Summary of the method: as §1
# CaFus1 = molecular target: CaFus1
# Summary of the method: as §1
# CaHof1 = molecular target: CaHof1
# Summary of the method: as §1
# CaHse1 = molecular target: CaHse1
# Summary of the method: as §1
# CaLsb1 = molecular target: CaLsb1
# Summary of the method: as §1
# CaLsb4 = molecular target: CaLsb4
# Summary of the method: as §1
# CaMyo5 = molecular target: CaMyo5
# Summary of the method: as §1
# CaNbp2 = molecular target: CaNbp2
# Summary of the method: as §1
# CaRvs167 = molecular target: CaRvs167
# Summary of the method: as §1
# CaRvs167-3 = molecular target: CaRvs167-3
# Summary of the method: as §1
# CaSho1 = molecular target: CaSho1
# Summary of the method: as §1
# CaSla1-D1-D2 = molecular target: CaSla1-D1-D2
# Summary of the method: as §1
# CaSla1-D3 = molecular target: CaSla1-D3
# Summary of the method: as §1
# ScAbp1 = molecular target: ScAbp1
# Summary of the method: as §1
# ScBbc1 = molecular target: ScBbc1
# Summary of the method: as §1
# ScBem1-D1 = molecular target: ScBem1-D1
# Summary of the method: as §1
# ScBzz1-D1 = molecular target: ScBzz1-D1
# Summary of the method: as §1
# ScBzz1-D2 = molecular target: ScBzz1-D2
# Summary of the method: as §1
# ScCyk3 = molecular target: ScCyk3
# Summary of the method: as §1
# ScFus1 = molecular target: ScFus1
# Summary of the method: as §1
# ScHof1 = molecular target: ScHof1
# Summary of the method: as §1
# ScHse1 = molecular target: ScHse1
# Summary of the method: as §1
# ScLsb1 = molecular target: ScLsb1
# Summary of the method: as §1
# ScLsb2 = molecular target: ScLsb2
# Summary of the method: as §1
# ScLsb3 = molecular target: ScLsb3
# Summary of the method: as §1
# ScLsb4 = molecular target: ScLsb4
# Summary of the method: as §1
# ScMyo3 = molecular target: ScMyo3
# Summary of the method: as §1
# ScMyo5 = molecular target: ScMyo5
# Summary of the method: as §1
# ScNbp2 = molecular target: ScNbp2
# Summary of the method: as §1
# ScPex13 = molecular target: ScPex13
# Summary of the method: as §1
# ScRvs167 = molecular target: ScRvs167
# Summary of the method: as §1
# ScSho1 = molecular target: ScSho1
# Summary of the method: as §1
# ScSla1-D1-D2 = molecular target: ScSla1-D1-D2
# Summary of the method: as §1
# ScSla1-D3 = molecular target: ScSla1-D3
# Summary of the method: as §1
# SpAbp1-D1 = molecular target: SpAbp1-D1
# Summary of the method: as §1
# SpBbc1 = molecular target: SpBbc1
# Summary of the method: as §1
# SpBzz1-D1 = molecular target: SpBzz1-D1
# Summary of the method: as §1
# SpBzz1-D2 = molecular target: SpBzz1-D2
# Summary of the method: as §1
# SpCyk3 = molecular target: SpCyk3
# Summary of the method: as §1
# SpHof1 = molecular target: SpHof1
# Summary of the method: as §1
# SpHof1-2 = molecular target: SpHof1-2
# Summary of the method: as §1
# SpHof1-3 = molecular target: SpHof1-3
# Summary of the method: as §1
# SpHse1 = molecular target: SpHse1
# Summary of the method: as §1
# SpLsb1 = molecular target: SpLsb1
# Summary of the method: as §1
# SpLsb4 = molecular target: SpLsb4
# Summary of the method: as §1
# SpMyo1 = molecular target: SpMyo1
# Summary of the method: as §1
# SpNbp2 = molecular target: SpNbp2
# Summary of the method: as §1
# SpPex13 = molecular target: SpPex13
# Summary of the method: as §1
# SpRvs167 = molecular target: SpRvs167
# Summary of the method: as §1
# SpSla1-D1-D2 = molecular target: SpSla1-D1-D2
# Summary of the method: as §1
# SpSla1-D3 = molecular target: SpSla1-D3
# Summary of the method: as §1
binder,measurement,setting,value
PPPPPPPPPPLPQSL,SPOT peptide array binding signal intensity,AgAbp1,6.5
same,SPOT peptide array binding signal intensity,AgBbc1,≤ 0
same,SPOT peptide array binding signal intensity,AgBem1-D1,≤ 0
same,SPOT peptide array binding signal intensity,AgBzz1-D1,23.5
same,SPOT peptide array binding signal intensity,AgBzz1-D2,≤ 0
same,SPOT peptide array binding signal intensity,AgCyk3,1
same,SPOT peptide array binding signal intensity,AgFus1,≤ 0
same,SPOT peptide array binding signal intensity,AgHof1,366
same,SPOT peptide array binding signal intensity,AgHse1,18
same,SPOT peptide array binding signal intensity,AgLsb1,≤ 0
same,SPOT peptide array binding signal intensity,AgLsb4,≤ 0
same,SPOT peptide array binding signal intensity,AgMyo5,561
same,SPOT peptide array binding signal intensity,AgNbp2,33
same,SPOT peptide array binding signal intensity,AgRvs167,≤ 0
same,SPOT peptide array binding signal intensity,AgSho1,3
same,SPOT peptide array binding signal intensity,AgSla1-D1-D2,1
same,SPOT peptide array binding signal intensity,AgSla1-D3,1.5
same,SPOT peptide array binding signal intensity,CaAbp1-D1,29.5
same,SPOT peptide array binding signal intensity,CaAbp1-D2,≤ 0
same,SPOT peptide array binding signal intensity,CaBbc1,≤ 0
same,SPOT peptide array binding signal intensity,CaBem1-D1,5
same,SPOT peptide array binding signal intensity,CaBzz1-D1,2040
same,SPOT peptide array binding signal intensity,CaBzz1-D2,268
same,SPOT peptide array binding signal intensity,CaCyk3,1
same,SPOT peptide array binding signal intensity,CaFus1,23
same,SPOT peptide array binding signal intensity,CaHof1,0.75
same,SPOT peptide array binding signal intensity,CaHse1,2.25
same,SPOT peptide array binding signal intensity,CaLsb1,0.5
same,SPOT peptide array binding signal intensity,CaLsb4,≤ 0
same,SPOT peptide array binding signal intensity,CaMyo5,156
same,SPOT peptide array binding signal intensity,CaNbp2,67.5
same,SPOT peptide array binding signal intensity,CaRvs167,≤ 0
same,SPOT peptide array binding signal intensity,CaRvs167-3,≤ 0
same,SPOT peptide array binding signal intensity,CaSho1,4
same,SPOT peptide array binding signal intensity,CaSla1-D1-D2,≤ 0
same,SPOT peptide array binding signal intensity,CaSla1-D3,≤ 0
same,SPOT peptide array binding signal intensity,ScAbp1,1
same,SPOT peptide array binding signal intensity,ScBbc1,≤ 0
same,SPOT peptide array binding signal intensity,ScBem1-D1,≤ 0
same,SPOT peptide array binding signal intensity,ScBzz1-D1,4
same,SPOT peptide array binding signal intensity,ScBzz1-D2,2
same,SPOT peptide array binding signal intensity,ScCyk3,≤ 0
same,SPOT peptide array binding signal intensity,ScFus1,≤ 0
same,SPOT peptide array binding signal intensity,ScHof1,92.8
same,SPOT peptide array binding signal intensity,ScHse1,19
same,SPOT peptide array binding signal intensity,ScLsb1,≤ 0
same,SPOT peptide array binding signal intensity,ScLsb2,≤ 0
same,SPOT peptide array binding signal intensity,ScLsb3,49
same,SPOT peptide array binding signal intensity,ScLsb4,≤ 0
same,SPOT peptide array binding signal intensity,ScMyo3,1500
same,SPOT peptide array binding signal intensity,ScMyo5,677
same,SPOT peptide array binding signal intensity,ScNbp2,≤ 0
same,SPOT peptide array binding signal intensity,ScPex13,526
same,SPOT peptide array binding signal intensity,ScRvs167,≤ 0
same,SPOT peptide array binding signal intensity,ScSho1,28.5
same,SPOT peptide array binding signal intensity,ScSla1-D1-D2,3.5
same,SPOT peptide array binding signal intensity,ScSla1-D3,≤ 0
same,SPOT peptide array binding signal intensity,SpAbp1-D1,4
same,SPOT peptide array binding signal intensity,SpBbc1,1
same,SPOT peptide array binding signal intensity,SpBzz1-D1,4430
same,SPOT peptide array binding signal intensity,SpBzz1-D2,41
same,SPOT peptide array binding signal intensity,SpCyk3,≤ 0
same,SPOT peptide array binding signal intensity,SpHof1,≤ 0
same,SPOT peptide array binding signal intensity,SpHof1-2,4
same,SPOT peptide array binding signal intensity,SpHof1-3,≤ 0
same,SPOT peptide array binding signal intensity,SpHse1,13.5
same,SPOT peptide array binding signal intensity,SpLsb1,0.5
same,SPOT peptide array binding signal intensity,SpLsb4,23
same,SPOT peptide array binding signal intensity,SpMyo1,1510
same,SPOT peptide array binding signal intensity,SpNbp2,17
same,SPOT peptide array binding signal intensity,SpPex13,≤ 0
same,SPOT peptide array binding signal intensity,SpRvs167,72.5
same,SPOT peptide array binding signal intensity,SpSla1-D1-D2,≤ 0
same,SPOT peptide array binding signal intensity,SpSla1-D3,≤ 0
